# Measurements from ChEMBL document CHEMBL2218924, “A broad activity screen in support of a chemogenomic map for kinase signalling research and drug discovery” (Biochem J, 2013).
# Assays:
# [1] = target: T1, Ephrin type-B receptor 1 (Homo sapiens) (UniProt P54762); details: at 10 µM
# T1 sequence (whole entry): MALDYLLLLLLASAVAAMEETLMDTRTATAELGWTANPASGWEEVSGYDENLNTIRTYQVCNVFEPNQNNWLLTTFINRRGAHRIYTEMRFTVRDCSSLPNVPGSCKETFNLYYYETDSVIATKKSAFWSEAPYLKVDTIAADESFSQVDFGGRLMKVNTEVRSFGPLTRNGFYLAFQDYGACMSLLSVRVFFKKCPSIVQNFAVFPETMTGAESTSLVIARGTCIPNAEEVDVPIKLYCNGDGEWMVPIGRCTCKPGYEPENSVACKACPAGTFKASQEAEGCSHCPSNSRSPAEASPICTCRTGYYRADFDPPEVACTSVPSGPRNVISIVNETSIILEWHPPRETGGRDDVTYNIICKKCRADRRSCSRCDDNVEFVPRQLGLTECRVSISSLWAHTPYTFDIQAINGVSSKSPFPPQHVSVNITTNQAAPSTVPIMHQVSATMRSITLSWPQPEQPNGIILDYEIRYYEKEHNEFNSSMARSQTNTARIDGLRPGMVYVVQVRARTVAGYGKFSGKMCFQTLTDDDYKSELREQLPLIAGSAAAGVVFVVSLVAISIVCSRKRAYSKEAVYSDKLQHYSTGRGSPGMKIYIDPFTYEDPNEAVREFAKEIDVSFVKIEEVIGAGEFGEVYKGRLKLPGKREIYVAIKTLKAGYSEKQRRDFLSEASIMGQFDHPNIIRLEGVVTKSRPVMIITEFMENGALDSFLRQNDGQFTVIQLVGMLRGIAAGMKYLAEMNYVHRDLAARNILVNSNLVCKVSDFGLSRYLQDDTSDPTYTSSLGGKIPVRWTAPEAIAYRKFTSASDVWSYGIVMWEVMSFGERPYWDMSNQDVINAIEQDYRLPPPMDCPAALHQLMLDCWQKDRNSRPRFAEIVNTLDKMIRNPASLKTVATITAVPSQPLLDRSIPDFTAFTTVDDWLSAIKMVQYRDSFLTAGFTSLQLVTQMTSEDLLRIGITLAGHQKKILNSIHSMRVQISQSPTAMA
# [2] = target: T2, Ephrin type-B receptor 2 (Homo sapiens) (UniProt P29323); details: at 1 µM
# T2 sequence (whole entry): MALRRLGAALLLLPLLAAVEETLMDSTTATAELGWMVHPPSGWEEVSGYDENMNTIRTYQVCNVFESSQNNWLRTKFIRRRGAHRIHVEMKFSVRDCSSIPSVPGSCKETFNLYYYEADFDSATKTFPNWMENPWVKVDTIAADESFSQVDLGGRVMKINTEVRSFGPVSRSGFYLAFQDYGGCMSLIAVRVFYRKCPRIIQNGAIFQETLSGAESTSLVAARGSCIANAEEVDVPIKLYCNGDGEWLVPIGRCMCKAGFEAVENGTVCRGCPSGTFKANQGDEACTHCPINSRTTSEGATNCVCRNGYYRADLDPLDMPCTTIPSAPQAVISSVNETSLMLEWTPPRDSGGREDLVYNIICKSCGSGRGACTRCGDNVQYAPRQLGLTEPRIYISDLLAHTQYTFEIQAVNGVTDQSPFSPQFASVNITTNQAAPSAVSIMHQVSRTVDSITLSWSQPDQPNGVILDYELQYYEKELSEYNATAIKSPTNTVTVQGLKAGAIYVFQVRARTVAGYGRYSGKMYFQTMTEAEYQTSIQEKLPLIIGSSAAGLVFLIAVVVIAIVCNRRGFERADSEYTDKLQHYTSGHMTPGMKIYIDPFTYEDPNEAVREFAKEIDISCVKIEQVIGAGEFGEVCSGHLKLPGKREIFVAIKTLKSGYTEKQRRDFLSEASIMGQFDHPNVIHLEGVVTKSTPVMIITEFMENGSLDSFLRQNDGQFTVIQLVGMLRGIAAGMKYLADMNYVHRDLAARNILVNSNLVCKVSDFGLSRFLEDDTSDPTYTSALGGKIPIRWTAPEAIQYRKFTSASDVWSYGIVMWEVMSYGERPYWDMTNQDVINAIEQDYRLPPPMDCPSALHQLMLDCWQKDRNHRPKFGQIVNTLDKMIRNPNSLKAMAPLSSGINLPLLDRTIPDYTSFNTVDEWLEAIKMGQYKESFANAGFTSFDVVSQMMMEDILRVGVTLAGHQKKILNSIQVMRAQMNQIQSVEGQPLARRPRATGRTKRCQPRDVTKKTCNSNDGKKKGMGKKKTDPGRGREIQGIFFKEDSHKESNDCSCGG
# [3] = target: T2, Ephrin type-B receptor 2 (Homo sapiens); details: at 10 µM
# [4] = target: T3, Ephrin type-B receptor 3 (Homo sapiens) (UniProt P54753); details: at 1 µM
# T3 sequence (whole entry): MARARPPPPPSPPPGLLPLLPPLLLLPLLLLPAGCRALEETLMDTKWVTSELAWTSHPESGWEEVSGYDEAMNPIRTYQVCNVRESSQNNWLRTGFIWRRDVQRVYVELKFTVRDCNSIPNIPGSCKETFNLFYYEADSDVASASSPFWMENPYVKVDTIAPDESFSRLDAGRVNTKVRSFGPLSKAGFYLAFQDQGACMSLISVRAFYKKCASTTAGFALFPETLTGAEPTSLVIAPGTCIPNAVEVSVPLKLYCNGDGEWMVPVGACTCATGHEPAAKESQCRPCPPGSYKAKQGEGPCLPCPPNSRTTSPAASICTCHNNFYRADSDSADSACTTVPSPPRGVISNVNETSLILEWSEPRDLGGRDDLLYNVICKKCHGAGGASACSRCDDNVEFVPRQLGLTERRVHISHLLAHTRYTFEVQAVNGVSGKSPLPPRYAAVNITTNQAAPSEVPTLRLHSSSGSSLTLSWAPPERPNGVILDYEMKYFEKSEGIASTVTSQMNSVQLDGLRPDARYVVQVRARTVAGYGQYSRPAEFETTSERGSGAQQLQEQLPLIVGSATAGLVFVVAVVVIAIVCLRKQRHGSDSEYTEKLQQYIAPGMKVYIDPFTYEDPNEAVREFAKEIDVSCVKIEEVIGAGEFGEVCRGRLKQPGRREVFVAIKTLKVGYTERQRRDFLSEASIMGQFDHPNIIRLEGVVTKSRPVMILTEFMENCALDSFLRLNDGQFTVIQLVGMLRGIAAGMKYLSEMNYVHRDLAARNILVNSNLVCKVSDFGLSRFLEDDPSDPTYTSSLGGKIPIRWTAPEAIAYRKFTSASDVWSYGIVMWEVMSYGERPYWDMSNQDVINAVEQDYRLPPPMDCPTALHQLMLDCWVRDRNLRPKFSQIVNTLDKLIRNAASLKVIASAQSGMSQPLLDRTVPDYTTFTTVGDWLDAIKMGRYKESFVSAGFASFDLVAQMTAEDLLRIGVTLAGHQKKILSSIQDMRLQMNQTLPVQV
# [5] = target: T3, Ephrin type-B receptor 3 (Homo sapiens); details: at 10 µM
# [6] = target: T4, Ephrin type-B receptor 4 (Homo sapiens) (UniProt P54760); details: at 1 µM
# T4 sequence (whole entry): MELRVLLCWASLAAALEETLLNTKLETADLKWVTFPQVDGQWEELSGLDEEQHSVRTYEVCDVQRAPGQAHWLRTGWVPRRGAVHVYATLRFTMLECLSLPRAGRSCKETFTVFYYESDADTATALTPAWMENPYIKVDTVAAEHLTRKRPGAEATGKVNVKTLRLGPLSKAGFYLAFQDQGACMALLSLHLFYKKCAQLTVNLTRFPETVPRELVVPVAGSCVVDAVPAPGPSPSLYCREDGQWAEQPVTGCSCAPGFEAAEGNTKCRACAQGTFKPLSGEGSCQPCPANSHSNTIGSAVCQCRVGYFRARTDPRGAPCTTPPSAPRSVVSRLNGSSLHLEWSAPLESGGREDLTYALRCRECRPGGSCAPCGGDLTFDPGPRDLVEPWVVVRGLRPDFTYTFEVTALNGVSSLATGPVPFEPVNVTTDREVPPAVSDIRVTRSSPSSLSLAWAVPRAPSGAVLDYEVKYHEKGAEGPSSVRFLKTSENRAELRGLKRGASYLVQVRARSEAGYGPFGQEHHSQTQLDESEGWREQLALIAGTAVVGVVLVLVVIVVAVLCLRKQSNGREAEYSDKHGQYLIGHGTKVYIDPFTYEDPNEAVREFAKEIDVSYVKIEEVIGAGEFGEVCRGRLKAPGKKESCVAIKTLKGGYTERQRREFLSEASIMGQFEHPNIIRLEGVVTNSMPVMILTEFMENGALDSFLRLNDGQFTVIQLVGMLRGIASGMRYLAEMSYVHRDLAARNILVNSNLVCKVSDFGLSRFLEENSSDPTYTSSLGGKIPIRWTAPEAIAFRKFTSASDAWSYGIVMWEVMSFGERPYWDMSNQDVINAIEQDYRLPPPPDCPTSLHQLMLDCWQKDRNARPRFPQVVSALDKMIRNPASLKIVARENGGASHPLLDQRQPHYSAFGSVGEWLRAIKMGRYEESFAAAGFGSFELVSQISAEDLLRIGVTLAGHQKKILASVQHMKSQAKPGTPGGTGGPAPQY
# [7] = target: T4, Ephrin type-B receptor 4 (Homo sapiens); details: at 10 µM
# [8] = target: Receptor tyrosine-protein kinase erbB-4 (Homo sapiens) (UniProt Q15303); details: at 1 µM
# [9] = target: Receptor tyrosine-protein kinase erbB-4 (Homo sapiens) (UniProt Q15303); details: at 10 µM
# [10] = target: Focal adhesion kinase 1 (Homo sapiens) (UniProt Q05397); details: at 1 µM
# Sequence of Focal adhesion kinase 1 (Homo sapiens) (Q05397 2-1052 limits assumed): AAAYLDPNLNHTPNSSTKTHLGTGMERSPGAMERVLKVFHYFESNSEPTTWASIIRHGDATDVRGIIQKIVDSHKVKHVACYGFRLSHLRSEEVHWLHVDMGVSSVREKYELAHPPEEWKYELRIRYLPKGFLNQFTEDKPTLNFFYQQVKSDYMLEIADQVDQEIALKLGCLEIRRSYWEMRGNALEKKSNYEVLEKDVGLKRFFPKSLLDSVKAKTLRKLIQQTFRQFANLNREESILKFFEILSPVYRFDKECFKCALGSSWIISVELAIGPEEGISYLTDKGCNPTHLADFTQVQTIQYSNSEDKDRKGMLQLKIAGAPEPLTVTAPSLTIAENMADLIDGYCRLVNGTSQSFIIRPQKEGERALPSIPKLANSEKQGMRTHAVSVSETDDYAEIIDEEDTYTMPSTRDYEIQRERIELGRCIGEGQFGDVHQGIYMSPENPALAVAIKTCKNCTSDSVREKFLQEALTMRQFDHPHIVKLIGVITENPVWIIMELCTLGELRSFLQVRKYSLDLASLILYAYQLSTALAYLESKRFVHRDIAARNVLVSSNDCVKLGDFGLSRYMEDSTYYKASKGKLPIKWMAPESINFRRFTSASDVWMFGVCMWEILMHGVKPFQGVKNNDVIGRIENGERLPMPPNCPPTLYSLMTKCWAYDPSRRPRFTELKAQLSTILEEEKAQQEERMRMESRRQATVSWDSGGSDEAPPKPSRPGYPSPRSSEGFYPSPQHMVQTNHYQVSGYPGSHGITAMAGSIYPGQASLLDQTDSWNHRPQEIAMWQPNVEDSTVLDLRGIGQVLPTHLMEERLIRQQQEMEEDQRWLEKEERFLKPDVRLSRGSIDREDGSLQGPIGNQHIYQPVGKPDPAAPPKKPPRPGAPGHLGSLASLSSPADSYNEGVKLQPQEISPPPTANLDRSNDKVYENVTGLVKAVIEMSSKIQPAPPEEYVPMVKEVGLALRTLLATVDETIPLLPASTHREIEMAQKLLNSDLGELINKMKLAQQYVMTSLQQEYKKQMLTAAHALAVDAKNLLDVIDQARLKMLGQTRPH
# Sequence of Receptor tyrosine-protein kinase erbB-4 (Homo sapiens) (Q15303 whole entry): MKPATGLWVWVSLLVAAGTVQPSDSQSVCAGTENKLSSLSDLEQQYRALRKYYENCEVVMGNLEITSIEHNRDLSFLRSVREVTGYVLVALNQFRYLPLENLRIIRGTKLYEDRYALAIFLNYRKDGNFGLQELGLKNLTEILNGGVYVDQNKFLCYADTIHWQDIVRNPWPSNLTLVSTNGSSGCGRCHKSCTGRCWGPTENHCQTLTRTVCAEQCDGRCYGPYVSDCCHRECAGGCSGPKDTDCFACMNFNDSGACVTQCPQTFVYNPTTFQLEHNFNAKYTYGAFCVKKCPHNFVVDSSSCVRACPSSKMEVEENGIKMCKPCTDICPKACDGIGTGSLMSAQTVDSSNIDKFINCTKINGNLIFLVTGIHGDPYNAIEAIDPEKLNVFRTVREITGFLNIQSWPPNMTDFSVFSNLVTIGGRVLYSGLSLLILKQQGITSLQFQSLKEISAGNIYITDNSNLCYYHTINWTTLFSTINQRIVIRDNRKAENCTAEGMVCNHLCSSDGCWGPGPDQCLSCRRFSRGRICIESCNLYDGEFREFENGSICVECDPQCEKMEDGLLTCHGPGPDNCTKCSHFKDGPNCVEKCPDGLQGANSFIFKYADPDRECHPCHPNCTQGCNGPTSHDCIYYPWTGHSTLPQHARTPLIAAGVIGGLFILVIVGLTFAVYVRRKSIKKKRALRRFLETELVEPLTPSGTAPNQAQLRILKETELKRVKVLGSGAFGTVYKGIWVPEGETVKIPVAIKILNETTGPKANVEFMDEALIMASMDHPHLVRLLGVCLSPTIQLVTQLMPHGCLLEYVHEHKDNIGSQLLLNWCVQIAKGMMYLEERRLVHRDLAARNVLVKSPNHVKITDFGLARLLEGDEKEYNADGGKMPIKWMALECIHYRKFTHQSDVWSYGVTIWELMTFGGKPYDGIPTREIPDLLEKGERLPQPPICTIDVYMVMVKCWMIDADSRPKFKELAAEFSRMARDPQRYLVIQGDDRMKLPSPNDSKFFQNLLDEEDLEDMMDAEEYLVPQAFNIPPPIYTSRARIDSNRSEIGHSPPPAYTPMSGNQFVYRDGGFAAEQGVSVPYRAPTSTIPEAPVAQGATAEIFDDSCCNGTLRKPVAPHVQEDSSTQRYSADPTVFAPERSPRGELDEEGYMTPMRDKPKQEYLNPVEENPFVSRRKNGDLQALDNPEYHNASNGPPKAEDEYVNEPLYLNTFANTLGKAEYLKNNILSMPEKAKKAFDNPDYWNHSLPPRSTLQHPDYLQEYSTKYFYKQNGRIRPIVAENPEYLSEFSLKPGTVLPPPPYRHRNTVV
structure (smiles),measurement,setting,value
O=C1Nc2cc(Br)ccc2/C1=C1/Nc2ccccc2/C1=N\O,residual activity,[1],42%
same,residual activity,[2],33%
same,residual activity,[3],22%
same,residual activity,[4],100% (inactive)
same,residual activity,[5],95%
same,residual activity,[6],17%
same,residual activity,[7],4%
same,residual activity,[8],84%
same,residual activity,[9],88%
same,residual activity,[10],59%
